We go through 32 compounds from PMC5540273 (PLoS ONE, 2017).

The subject of one test is p38-delta. As to conditions: concentration: 1 μM, replicates: in singlicate; n = 1.
Another test has as its system T1, p38-gamma.
T1 construct: gene MAPK12
The conditions noted are these: concentration: 1 μM, replicates: in singlicate; n = 1.
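Also: KINOMEscan kinase panel screen.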

On to `COc1cccc(C2=C(Nc3cccc(C(=O)O)c3)C(=O)NC2=O)c1` [SB-390770], for which the results for the “%Inh” value in the test with p38-delta and with p38-gamma were 34% and 0%, respectively.

As to `COc1cc(OC)cc(-c2cc3cnc(N)nc3nc2NC(=O)NC(C)(C)C)c1`, the “%Inh” value in the test on p38-delta is 0%; in the test with p38-gamma, 9%.

On to `Nc1ncnc2c1ncn2-c1cccc(F)c1` [SKF-97560], for which the “%Inh” value in the test on p38-delta amounted to 0%; in the test on p38-gamma, 48%.

As for `CCc1nc(-c2cccc(C)c2)c(-c2ccncc2)s1`, the “%Inh” value is recorded as 0% with p38-delta and 10% in the test with p38-gamma.

In the case of `CCCNC(=O)Nc1ccc(Oc2ncnc3ccn(C)c23)cc1`, the “%Inh” value in the test with p38-delta is 4%; with p38-gamma, 3%.

Regarding `CCCC(=O)Nc1n[nH]c2ncc(-c3cccc4ccccc34)cc12` [SB-642057], the “%Inh” value worked out at 26% with p38-delta and 39% in the test with p38-gamma.

Regarding `COc1cc2ncn(-c3cc(OCc4ccncc4Br)c(C(N)=O)s3)c2cc1OC` [GW854278], the “%Inh” value is 30% in the test with p38-delta and 10% with p38-gamma.

Take `COc1ccc(CNC(=O)NC2CCN(c3ccnc(Nc4ccc(F)cc4)n3)C2)cc1` (stereo not shown) [GSK1379706]: the “%Inh” value with p38-delta came out at 38%; with p38-gamma, 4%.

Turning to `COc1cc2nccc(Nc3cccc(Oc4ccccc4)c3)c2cc1OC.Cl` [GW284543], the results for the “%Inh” value with p38-delta and in the test with p38-gamma were 22% and 0%, respectively.

With `CCn1c(-c2nonc2N)nc2ccccc21` [SB-693162/GW549034], the “%Inh” value was 0% in the test with p38-delta and 10% with p38-gamma.

As for `COc1cc(Nc2ccnc3ccc(C(F)(F)F)cc23)cc(OC)c1OC` [GW577382], the “%Inh” value in the test on p38-delta amounted to 4%; with p38-gamma, 0%.

For `O=C(NCc1cccs1)c1cc(C(=O)c2c(Cl)cccc2Cl)c[nH]1` [GW823670], the “%Inh” value with p38-delta and in the test with p38-gamma was 0% each time.

`CCc1ccc(-c2ccc3c(c2)-c2nn(C)cc2S(=O)(=O)N3C)cc1`: the “%Inh” value in the test with p38-delta is 22%; with p38-gamma, 9%.

As to `CCC(=O)c1c(-c2ccccc2)c2cc(Cl)ccc2c(=O)n1Cc1cc(S(C)(=O)=O)n(CC(N)=O)n1`, the “%Inh” value amounted to 16% with p38-delta and 7% in the test on p38-gamma.

Take `CCS(=O)(=O)c1ccc(OC)c(Nc2ncc(-c3ccc(F)cc3)o2)c1.Cl` [GW591947]: the “%Inh” value turned out to be 43% in the test on p38-delta and 6% in the test with p38-gamma.

Consider `Nc1n[nH]c2nnc(-c3ccccc3)c(-c3ccccc3)c12` [GW554060], for which the “%Inh” value in the test with p38-delta was 27%; in the test on p38-gamma it was 0%.

Take `COc1ccc(Nc2nccc(N3CCC(NS(=O)(=O)c4ccc(NC(C)=O)cc4)C3)n2)cc1` (stereo not shown) [GSK1379729]: the “%Inh” value in the test on p38-delta is 30%; in the test with p38-gamma, 17%.

Turning to `Nc1nc(-c2ccccc2F)c(-c2ccnc3ccccc23)s1` [GW560459], the “%Inh” value with p38-delta stood at 36%; with p38-gamma it was 0%.

`O=C(NCCNc1ccnc(Nc2ccc(F)cc2)n1)Nc1ccc2c(c1)OCO2` [GSK1379882]: the “%Inh” value in the test with p38-delta is recorded as 37%; with p38-gamma it was 19%.

For `OCCCNc1nccc(-c2c(-c3cccc(C(F)(F)F)c3)nn3cc(C(F)(F)F)ccc23)n1` [GW630813], the “%Inh” value with p38-delta is listed as 20%; in the test on p38-gamma it was 0%.

As to `Cc1nnc(-c2ccc(C)c(-c3ccc(C(=O)O)cc3)c2)o1` [GW608005], the “%Inh” value in the test with p38-delta was 2%; in the test with p38-gamma, 0%.

With `COc1cc2nccc(Nc3ccc(OCc4ccc(NC(C)=O)cc4)cc3)c2cc1OC.Cl` [GW440135], the “%Inh” value with p38-delta is listed as 24%; in the test with p38-gamma it was 0%.

With `COc1cc(Nc2nccc(N3CCC(NC(=O)C(C)c4ccc(Cl)cc4)C3)n2)cc(OC)c1OC` (stereo not shown) [GSK1379757], the “%Inh” value in the test on p38-delta came to 43%; with p38-gamma, 1%.

Regarding `Cc1cc(Nc2nc(-c3cccc(C)n3)nc3ccccc23)ccn1` [GW872411], the “%Inh” value with p38-delta and in the test on p38-gamma was 0% each time.

`Cc1cccc(-c2nc(Nc3ccc4c(cnn4C)c3)c3ccccc3n2)n1` [GW876731]: the “%Inh” value in the test with p38-delta was 0%; in the test on p38-gamma, 16%.

Take `Cc1c(Cn2c(C)nn3c(=O)cc(N4CCO[C@H](C)C4)nc23)cccc1C(F)(F)F` [GSK2373690]: the entries for the “%Inh” value in the test with p38-delta and with p38-gamma were 41% and 0%, respectively.

For the compound `COc1cccc(C2=C(N(C)c3ccccc3)C(=O)NC2=O)c1` [SB-334865], the “%Inh” value in the test on p38-delta was 42%; with p38-gamma it was 0%.

`CCC(=O)c1c(-c2ccccc2)c2cc(Cl)ccc2c(=O)n1Cc1cc(C(=O)NC2CC2)n(C)n1`: the “%Inh” value in the test on p38-delta is 35%; in the test with p38-gamma, 9%.

Consider `O=C1NC(=O)C(c2ccccc2)=C1Nc1cccc(O)c1` [SB-390534], for which the “%Inh” value with p38-delta is given as 0%; with p38-gamma, 15%.

With `Cn1c(=O)c(F)c(Nc2ccc(I)cc2F)c2c(=O)n(OC[C@H](O)CO)cnc21`, the “%Inh” value in the test on p38-delta is 0%; in the test with p38-gamma, 39%.

`Cc1ccc(-c2ccc3c(ccc4sc5c(c43)NC[C@@H](C)N=C5N(C)C)n2)cn1`: the “%Inh” value came to 10% in the test on p38-delta and 14% in the test on p38-gamma.

On to `COc1ccc(-c2cc3c(C)nc(N)nc3n([C@H]3CC[C@H](O)CC3)c2=O)cn1`, for which the “%Inh” value came out at 0% in the test on p38-delta and 100% in the test on p38-gamma.
